Screens from PubChem.
The list is not random: actives were taken first. Their share in the collection is about 14%.
HADH2 inhib – HADH2 (human) dehydrogenase inhibition. Q99714. recombinant HADH2, NADH fluorescence, beta-hydroxybutyryl-CoA. Potency, µM (top dose mostly 57.1 µM), inactives show at the top dose activity change, negative = inhibition, hits mostly inhibitors. 73,000 tested, 3.4% active. AID 886; further: potency means the concentration at half of the fitted maximal effect; on the % scale 0 is the no-effect control and ±100 the full control effect; nearly all actives have a fitted effect of over 60% in size
Target sequence (Q99714 whole entry, looked up, one chain of several): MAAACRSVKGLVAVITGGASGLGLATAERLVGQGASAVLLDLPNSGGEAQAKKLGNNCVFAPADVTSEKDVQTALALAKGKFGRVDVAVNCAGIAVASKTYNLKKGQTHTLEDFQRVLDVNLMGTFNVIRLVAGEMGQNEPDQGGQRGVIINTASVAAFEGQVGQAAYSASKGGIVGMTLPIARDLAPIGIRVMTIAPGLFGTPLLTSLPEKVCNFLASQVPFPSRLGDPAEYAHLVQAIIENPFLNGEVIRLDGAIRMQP
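E. coli-expressed His-tagged HADH2 tested at 20 nM in alkaline Tris buffer (pH 9.0); oxidation of 90 uM beta-hydroxybutyryl-CoA with 1 mM NAD+ tracked fluorimetrically for 4 min.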
CRE-bla Fsk – modulators of forskolin-stimulated CRE signaling in CHO cells; CHO CRE-bla reporter (cAMP response element driving beta-lactamase), forskolin EC10, beta-lactamase ratio; Potency, µM (doses to about 38.2 µM), inactives show at the top dose activity change, negative = inhibition, hits mostly activators; 71,000 tested, 2.5% active; AID 662; active means well fitted activation curve with a large enough effect in the signal ratio, with a control signal flat, not every such curve was filed as active; inconclusive means small, poorly fitted or top-dose-only effect, or effect the other way, or a change in a side signal; the % refers to the signal ratio; further: potency means the concentration at half of the fitted maximal effect; % of control where 0% means no effect
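qHTS titration format; CRE-bla CHO reporter; stimulus EC10 NKH 477, a water-soluble forskolin. Read: CCF4 460/530 nm ratio. Potency expressed as AC50 for activators or inhibitors.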
A350 autofl – compound fluoresces in the Alexa 350 spectral region. Compound autofluorescence, 340/450 nm, Alexa 350 dye-equivalents; hits give high values. max dye-equivalent concentration, M. 59,000 tested, 11% active; in the data active means max dye-equivalent concentration above about 10 nM; inconclusive means mostly about 1.1 nM to 9.6 nM
HSD17B inhib – blocks hydroxysteroid 17-beta dehydrogenase activity; Q99714; 75,000 tested, 7.6% active; AID 893; Potency, µM (top dose mostly 57.1 µM), for inactives: top-dose activity change, negative = inhibition, hits mostly inhibitors; recombinant HSD17B10, NADH fluorescence kinetic;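 further: the protocol describes HADH2 (HSD17B10) and not the HSD17B4 of the title; potency means the concentration at half of the fitted maximal effect; on the % scale 0 is the no-effect control and ±100 the full control effect; nearly all actives have a fitted effect of over 70% in size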
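20 nM HADH2, pH 9.0 Tris/Tween; cpd preinc 15 min RT; start w/ 1 mM NAD+ + 90 uM b-hydroxybutyryl-CoA; kinetic fluor ex360/em450 q30s x 4 min; delta last-first.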
AID923 – qHTS Assay for Allosteric/Competitive Inhibitors of Caspase-1: Spectroscopic Profiling in AFC Spectral Region; compound fluorescence, AFC spectral region (405/520 nm); 75,000 tested, 1.1% active; Potency, µM (top dose mostly 57.5 µM), for inactives: at the highest dose fluorescence increase, most hits filed as activators; further: potency means the concentration at half of the fitted maximal effect; 0% is about no effect
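Compound autofluorescence profiled at 405 nm ex/520 nm em during kinetic caspase 1 run (50 nM enzyme, 5 uM Ac-WEHD-AFC, HEPES pH 7.5, 10 mM DTT). Titration up to 57 uM; baseline from regression intercept, normalized to AFC standard curve.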
4-MU autofl – compound fluoresces in the 4-MU spectral region; compound autofluorescence, 340/450 nm, 4-MU equivalents; hits give high values; max dye-equivalent concentration, M; 59,000 tested, 11% active; in the data active means max dye-equivalent concentration above about 10 nM; inconclusive means mostly about 1.1 nM to 9.6 nM
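Compounds in 100 mM Tris, pH 8.0, incubated 15 min at room temperature, then fluorescence read at 340 nm excitation/450 nm emission. Signal converted to 4-MU dye-equivalent concentration using an on-plate six-point 4-MU standard curve.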
Starred values were filed as active, the others as inactive; i = inactive; ? = inconclusive; . = no result given; [ ] = remark or other dose. Unless noted, the call rests on the fitted dose curve; in most records, active means well fitted curve in the direction sought with a large enough effect; inconclusive means small, poorly fitted or top-dose-only effect, or another doubt; inactive means no such curve, though single readings can be large; an effect the other way counts as inactive or inconclusive.

SMILES	HADH2 inhib	CRE-bla Fsk	A350 autofl	HSD17B inhib	AID923	4-MU autofl
N#CC1(c2c(O)nc3n(c2=O)CCCS3)CCCCC1	-13%	?	?	-25%	1%	i
Cc1cccc(N2CCN(c3nc4ccccc4n4cnnc34)CC2)c1C	-1%	8%	.	?	1%	.
CN(Cc1ccccc1)Cn1ccnc1	6%[11.4 µM]	4%[7.6 µM]	i	7%[11.4 µM]	3%[11.5 µM]	i
CCOC(=O)CSC1=Nc2ccccc2C2=NC(CC(=O)NCc3ccc4c(c3)OCO4)C(=O)N12 (configuration not stated)	-16%	8%	1.1e-08M*	-11%	1%	1.1e-08M*
COc1cccc(C2C3=C(CCCC3=O)Nc3nc4ccccc4n32)c1OC (configuration not stated)	13µM*	?	3.3e-07M*	3.2µM*	2%	3.9e-07M*
O=C1NCCCc2c1oc1ccc(O)cc21	-12%	?	i	-1%	1%	i
O=C(O)CCc1ccc(-c2ccccc2)n1Cc1ccco1	-17%	-13%	4.5e-08M*	32µM*	1%	4.8e-08M*
Cc1cc(=O)oc2c(OS(C)(=O)=O)c(OS(C)(=O)=O)ccc12	14%[11.4 µM]	1%[7.6 µM]	6.9e-08M*	i[11.4 µM]	5%[11.5 µM]	5.9e-08M*
O=C(CCN1CCCCC1)c1ccc2c(c1)OCCO2	?	?	9.8e-08M*	-19%	-2%	1e-08M*
CCOc1ccc(-c2[nH]nc3c2C(c2ccc4c(c2)OCO4)C(C#N)=C(N)O3)cc1OC (configuration not stated)	-3%	2.5µM*	i	-19%	9%	i
Nc1nnc(-c2ccncc2)s1	-6%	?	?	16µM*	-1%	?
NC(=O)c1ccc(-c2nc(-c3ccc4c(c3)OCO4)c(-c3ccccn3)[nH]2)cc1	-4%	-8%	.	32µM*	0%	.
O=c1[nH]c(SCc2cc(=O)n3ccccc3n2)nc2c1CCC2	1%	?	i	2%	0%	i
COCCNC(=O)c1c(N)n(/N=C/c2cccs2)c2nc3ccccc3nc12	.	.	4.8e-08M*	.	.	4e-08M*
CCCn1c(C)nc2c(N(C)CCN(C)C)nc(C)nc21	-7%	4%	.	1%	2%	.
Brc1ccc(C2=Nn3c(nnc3-c3n[nH]c4c3CCC4)SC2)cc1	3%	5µM*	i	2%	0%	i
Nc1nc(N)[n+]([O-])c(N)c1NCO	-4%[11.4 µM]	9%[7.6 µM]	i	8%[11.4 µM]	-2%[11.5 µM]	i
Cc1nnc(S(=O)(=O)c2ccc(N=Nc3c(N)nc(N)nc3N)cc2)s1	-3%[11.4 µM]	8%[7.6 µM]	i	9%[11.4 µM]	-1%[11.5 µM]	i
Nc1ccc(-c2nc3ccc(-c4nc5ccc(N)cc5[nH]4)cc3[nH]2)cc1	-14%	.	.	20µM*	-3%	.
N#Cc1nc(-c2ccco2)oc1N1CCOCC1	25µM*	?	?	25µM*	4%	?
COCCNc1oc(COc2cccc(C)c2)nc1C#N	5%	?	i	5%	0%	i
CC(=O)ON(C(C)=O)S(=O)(=O)c1ccc(Cl)cc1	-12%	?	.	-7%	3%	.
FC(F)(F)c1ccccc1-c1nc(NCc2cccnc2)c2ccccc2n1	-11%	-10%	i	0%	20%	i
c1nc(NCC2CCCO2)c2[nH]cnc2n1 (configuration not stated)	8%	-8%	i	12%	0%	i
